Compounds with a hit are over-represented: about 13% of the library has one in this group of screens.
CHOP inhibitor: CHOP inhibition in unfolded protein response; CHO-K1 CHOP-promoter luciferase, tunicamycin-induced, 15-18 h; inhibition, % at 10 µM; hit rate 3.8% among 220,000; AID 2732;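 active means compounds that reduced the stress-induced luciferase reporter signal by more than about 70% of percent inhibition, limit read from the data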
L major viab: inhibitors of Leishmania major promastigote growth | Leishmania major promastigotes, resazurin fluorescence viability | inhibition, % at 10 µM | hit rate 9% among 200,000 | AID 1063; in the data active means inhibition above about 50%;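 further: promastigotes grown with compound for 44 hours at 28 °C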
WT yeast gro inh: growth inhibition of WT yeast, mitochondrial fusion screen | mitochondrial fusion phenotypic screen, WT strain | inhibition, % at 10 µM | hit rate 2.1% among 190,000 | AID 1362; in the data active means inhibition above about 58%; tested in S. cerevisiae
RAM inhibit: yeast RAM network inhibition. inhibition, % at 50 µM. hit rate 1.8% among 190,000. S. cerevisiae dse1pr::URA3 reporter, 5-FOA growth OD615, 2 d; analog-sensitive cbk1-as2 kinase mutant strain;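 active means inhibition above a set limit, 3 SD over mean compound inhibition, cut at about 8.4% in these data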;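 further: inhibition rescues growth on 5-FOA so higher OD means more RAM inhibition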
Each line names hits and unclear results; the compound was inactive in the other large screens; ! = a repeat was not active.

O=S1(=O)c2ccccc2N=NN1Cc1cc(Cl)cc(Cl)c1	CHOP inhibitor 92
COc1ccc(C)cc1NC(=O)C(OC(=O)CNC(=O)c1ccc(Br)cc1)c1ccccc1 (stereo unspecified)	L major viab 52.1
COc1ccc(NC(=O)c2c(F)cccc2F)cc1S(=O)(=O)Nc1ccc(Br)cc1	L major viab 52.0
O=C(O)c1cc(-c2ccc(Cl)cc2)n(-c2ccc(Cl)cc2)n1	none
COC(=O)C1=NN(c2ccccc2)C2(S1)S/C(=C\c1ccccc1)C(=O)N2c1ccccc1 (stereo unspecified)	none
O=C(NCCc1ccccc1)c1ccc(CS(=O)(=O)Cc2ccccc2F)o1	none
Cc1ccc(-c2nnc(N3CCC(C)CC3)c3ccccc23)cc1C	CHOP inhibitor 90, WT yeast gro inh 82
CC1=C(CC(=O)c2ccccc2)C(=O)c2ccccc2C1=O	L major viab 94
CC(C)Cc1nn2c(N)c(/C=C3\C=Nc4ccccc43)c(=O)nc2s1	none
Cc1ccc2oc(C(=O)NCc3ccc4c(c3)OCO4)c(C)c2c1	none
Cc1ccc(/C=N\NC(=O)C2COc3cc4ccccc4cc3O2)o1 (stereo unspecified)	none
OCC1(Cc2ccccc2)CCN(Cc2ccc(-c3ccco3)cc2)CC1	L major viab 91
CC(C)N(C(=O)CSc1nnc(Cc2csc(Nc3ccccc3)n2)o1)C(C)C	none
Brc1ccc(CSc2ccc3nnc(-c4cccnc4)n3n2)cc1	RAM inhibit 10
O=C(CCNC(=O)c1ccco1)Nc1ccccc1N1CCOCC1	none
Cc1nnc(SCCn2c(N3CCN(c4ccccc4)CC3)nc3c2c(=O)n(C)c(=O)n3C)s1	none (no result: CHOP inhibitor, L major viab, RAM inhibit)
COC(=O)[C@@]1(Cc2ccc(F)cc2)[C@H]2c3cc(C(=O)N(C)C)n(CCc4ccccn4)c3C[C@H]2CN1C(=O)c1ccccc1	L major viab 91
CN(C)CCCOc1cccc(Cl)c1	none
O=C(O)c1ccccc1SC1CC(=O)N(c2ccccc2)C1=O (stereo unspecified)	L major viab 51
Cc1onc(-c2ccccc2)c1C(=O)n1nnc2ccccc21	none
CCCS(=O)(=O)c1c(S(=O)(=O)CCC)c2cc(CC)ccn2c1C(=O)OC	WT yeast gro inh 70
Cc1ccc2[nH]c(=O)c(N3CCOCC3)c(-c3ccccc3)c2c1	CHOP inhibitor 76
Cn1cc(Br)c(-c2cccc(NC(=O)CCCC(=O)O)c2)n1	none (no result: L major viab, WT yeast gro inh, RAM inhibit)
OCCNCCCCSc1ccc(Cl)cc1	L major viab 95.8
COc1cc2c(cc1OC)C1(CCCC1)CNC2c1cccc([N+](=O)[O-])c1 (stereo unspecified)	none
CC(C)n1c(SCCCc2ccccc2)nc2c1c(=O)[nH]c(=O)n2C	CHOP inhibitor 97
C=CCSC1=N/C(=C\c2cccnc2)C(=O)N1c1ccc(OC)cc1	none
CC(CCc1ccccc1)NC(=O)CSc1ccccc1 (stereo unspecified)	L major viab 52
CC(C)(C)c1ccc(COC(=O)Nc2ccc(F)cc2)cc1	CHOP inhibitor 77
CCOc1ccccc1NC(=S)N1CCN(c2nc(-c3ccc(F)cc3)cs2)CC1	L major viab 90
OCCNNC(=S)NC1CC2C=CC1C2 (stereo unspecified)	none (no result: L major viab, WT yeast gro inh, RAM inhibit)
COc1cccc(NC(=S)NC2CC3CCCC(C2)N3C2CCCC2)c1 (stereo unspecified)	none
O=C(CN1CCC(n2nnc3cc(C(F)(F)F)ccc32)CC1)N1CCc2ccccc21	L major viab 56
CCCC(=O)Nc1ccccc1NC(=O)c1ccc(OC(C)=O)cc1	none
COc1ccc(C(=O)OCC(=O)NCCN2C(=O)CSC2=O)cc1	none
Cc1ccc2c(c1)N(CC(=O)OC(CC(C)C)C(=O)NC1CCCC1)C(=O)CO2 (stereo unspecified)	RAM inhibit 8.7
CN1CCN(CCc2cn3ncc(C#N)c3nc2-c2ccc(F)cc2)CC1	RAM inhibit 11.3
COc1cc(NC(=O)C2=C(N3CCOCC3)/C(=C\c3ccc(Cl)cc3Cl)CC2)cc(OC)c1OC	L major viab 97
Brc1cccc(OCCCN2CCCCCC2)c1	L major viab 96
CC(C)(C)NC(=O)NC(=O)COC(=O)COc1ccc(Cl)cc1Cl	none
CCNc1nc(C)nc2c1oc1ccccc12	none
Cc1cc2c(cc1C)CSC(c1ccccc1OC(=O)C(C)C)SC2	CHOP inhibitor 72
Cc1ccc(/C=C(\NC(=O)c2ccccc2)C(=O)N2CCCC2C(=O)O)cc1 (stereo unspecified)	none
O=c1oc(Nc2cccc(F)c2)nc2ccccc12	WT yeast gro inh 78
Cc1ccc(CN2CCN(/N=C/c3ccc(C(=O)O)cc3)CC2)c(C)c1	none
CCCCN(CCCC)NC(=O)c1ccccc1	none
Cc1ccccc1OCC(O)Cn1c(=N)n(CCN2CCOCC2)c2ccccc21 (stereo unspecified)	L major viab 51!
O=C1C2C3C=CC(c4ccccc4)(C2C(=O)N1c1cccc(Cl)c1)C1C(=O)N(c2cccc(Cl)c2)C(=O)C31 (stereo unspecified)	L major viab 68
COc1ccc(Oc2nc(C)cc(C)c2C#N)cc1	none
CC(=O)Nc1ccc(S(=O)(=O)n2cnc3cc(C)c(C)cc32)cc1	L major viab 66.8 (no result: CHOP inhibitor)
C=CCOc1ccccc1CNCCCN1CCOCC1	none
Cc1nc(NCc2ccc3c(c2)OCO3)c2oc3ccccc3c2n1	none
CC(NC(=O)c1ccccc1)c1nc2ccccc2n1Cc1ccc(C#N)cc1 (stereo unspecified)	none
Cc1cccn2c(NC(=O)c3cccs3)c(-c3ccccc3)nc12	none
COc1ccc(OCC(=O)NCCc2c[nH]c3ccccc23)cc1	L major viab 64
CC(C)CCn1c(=O)c2ccccc2n2c(CN3CCCC3)nnc12	none
COC(=O)c1ccc(COC(=O)c2ccc(CO)cc2)o1	L major viab 65.3
Nc1cc(-c2ccc(Br)cc2)nn1Cc1ccccc1	L major viab 78
COc1ccc(NS(=O)(=O)c2cc(OCC(N)=O)c(C)cc2Cl)cc1	L major viab 76.0
O=C(c1ccc(CS(=O)(=O)c2cccc(C(F)(F)F)c2)o1)N1CCN(c2ccccn2)CC1	none
NS(=O)(=O)c1ccc(NC(=O)COC(=O)c2ccc([N+](=O)[O-])s2)cc1	none (no result: L major viab, WT yeast gro inh, RAM inhibit)
COC(=O)c1cnc(Oc2c(Cl)cc(N)cc2Cl)cc1C(F)(F)F	none (no result: L major viab, WT yeast gro inh, RAM inhibit)
COc1cc2c(C(=O)N3CCOCC3)c(CSc3ccccc3)n(C)c2cc1Br	WT yeast gro inh 60.0
CC(C)=CC(=O)Nc1ccc(S(=O)(=O)Nc2ccccn2)cc1	none
CCN(CC)S(=O)(=O)c1ccc(/C=C/C(=O)Nc2ccc(Br)cc2F)cc1	L major viab 98.5
Cc1ccc(S(=O)(=O)Oc2ccccc2/C=N/NC(=O)c2nn(C)cc2[N+](=O)[O-])cc1	none
CCc1nc(NCc2ccc3c(c2)OCO3)c2oc3ccccc3c2n1	L major viab 72.1
Cc1ccc(-c2[nH]c3ccccc3c2C(C[N+](=O)[O-])c2ccco2)cc1 (stereo unspecified)	CHOP inhibitor 89, WT yeast gro inh 69
COc1ccc(NS(=O)(=O)c2cccc(NC(=O)NC3CCCCC3)c2)cc1	L major viab 99

Compound activity (PubChem BioAssay)
